Experimental data published in PubChem BioAssay AID1159580 (chemical genetic matrix, 2015).
Screen size: about 5,500 compounds; about 2,000 (36%) were called active. About 18% were inconclusive and are not listed. No stated cut-off is given here; in the data, active means normalized growth mostly below about 0.91 (no sharp cut-off); inconclusive means no clear call, values can overlap the other calls; inactive means mostly above about 0.92. This is one part of the list.

Assay: chemical genetic growth profiling, strain panel (AID 1159580);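 further: tested at 20 µM; growth read once vehicle control cultures reached saturation at 30 °C; 1 = growth at the plate median or of vehicle wells; lower values mean less growth of the strain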
Conditions: S. cerevisiae deletion strains, growth OD
[1] = locus YHR030C, strain SLT2, active compounds read low
[2] = locus YJL095W, strain BCK1, active compounds read low

Measured: normalized growth

COc1ccc(-c2coc3c(OC)c(OC)ccc3c2=O)cc1
active: locus YBR021W, strain FUR4, active compounds read low 0.728 | locus YGR229C, strain SMI1, active compounds read low 0.787
inactive: locus YBR229C, strain ROT2, active compounds read low 0.996 | locus YCL029C, strain bik1, active compounds read low 0.998 | locus YDL035C, strain GPR1, active compounds read low 0.963 | locus YDL074C, strain BRE1, active compounds read low 0.917 | locus YDL101C, strain DUN1, active compounds read low 0.969 | locus YDL134C, strain PPH21, active compounds read low 0.924 | locus YDL185W, strain tfp1, active compounds read low 1.01 | locus YDL192W, strain arf1, active compounds read low 0.997 | locus YDR101C, strain arx1, active compounds read low 0.985 | locus YDR162C, strain NBP2, active compounds read low 0.875 | locus YDR318W, strain mcm21, active compounds read low 0.988 | locus YDR388W, active compounds read low 1 | locus YDR502C, strain sam2, active compounds read low 0.986 | locus YEL061C, strain CIN8, active compounds read low 0.986 | locus YER110C, active compounds read low 1.01 | locus YER155C, strain BEM2, active compounds read low 0.988 | locus YER167W, strain BCK2, active compounds read low 0.974 | locus YGL078C, strain dbp3, active compounds read low 1 | locus YGL086W, strain mad1, active compounds read low 0.958 | locus YGL248W, strain PDE1, active compounds read low 0.957 | locus YGR135W, strain pre9, active compounds read low 0.968 | locus YGR252W, strain gcn5, active compounds read low 0.82 | [1] 0.984 | locus YHR079C, strain IRE1 (second series), active compounds read low 1.01 | locus YHR094C, strain hxt1, active compounds read low 1.01 | locus YHR129C, strain ARP1, active compounds read low 0.983 | locus YHR200W, strain rpn10, active compounds read low 1.01 | locus YIL066C, strain RNR3, active compounds read low 0.925 | locus YIL073C, strain SPO22, active compounds read low 0.99 | locus YIL125W, strain kgd1, active compounds read low 1 | locus YIR030C, strain dcg1, active compounds read low 0.998 | [2] 0.838 | locus YJL134W, strain LCB3, active compounds read low 0.995 | locus YJL168C, strain set2, active compounds read low 1.01 | locus YJL187C, strain SWE1 (second series), active compounds read low 0.957 | locus YJR043C, strain POL32, active compounds read low 0.899 | locus YJR075W, strain HOC1, active compounds read low 0.95 | locus YKL009W, strain mrt4, active compounds read low 0.988 | locus YKL068W, active compounds read low 1 | locus YKL085W, strain MDH1 (second series), active compounds read low 0.994 | locus YKL085W, strain MDH1, active compounds read low 0.994 | locus YKR001C, strain vps1, active compounds read low 0.948 | locus YLR039C, strain RIC1, active compounds read low 0.907 | locus YLR058C, strain SHM2, active compounds read low 0.974 | locus YLR102C, strain apc9, active compounds read low 1.01 | locus YLR262C, strain YPT6, active compounds read low 0.906 | locus YLR268W, strain sec22, active compounds read low 0.953 | locus YLR330W, strain CHS5, active compounds read low 0.972 | locus YLR342W, strain FKS1 (second series), active compounds read low 0.912 | locus YLR371W, strain rom2, active compounds read low 1.01 | locus YLR418C, strain cdc73, active compounds read low 0.879 | locus YML016C, strain PPZ1, active compounds read low 0.993 | locus YML032C, strain rad52, active compounds read low 0.995 | locus YML124C, strain tub3, active compounds read low 0.997 | locus YMR078C, strain ctf18, active compounds read low 1.02 | locus YMR223W, strain ubp8, active compounds read low 1.01 | locus YMR263W, strain SAP30, active compounds read low 0.931 | locus YMR307W, strain GAS1, active compounds read low 0.834 | locus YNL067W, strain RPL9B, active compounds read low 0.941 | locus YNL128W, strain TEP1, active compounds read low 0.973 | locus YNL153C, strain GIM3, active compounds read low 0.955 | locus YNL233W, strain BNI4, active compounds read low 0.884 | locus YNL250W, strain rad50, active compounds read low 1.03 | locus YNL271C, strain bni1, active compounds read low 0.997 | locus YNL298W, strain CLA4, active compounds read low 0.997 | locus YNL307C, strain MCK1, active compounds read low 0.96 | locus YNL322C, strain KRE1, active compounds read low 0.98 | locus YNR052C, strain pop2, active compounds read low 1.01 | locus YOL012C, strain htz1 1.11 | locus YOL147C, strain pex11, active compounds read low 0.989 | locus YOR061W, strain CKA2, active compounds read low 0.995 | locus YOR069W, strain VPS5, active compounds read low 0.998 | locus YOR136W, strain idh2, active compounds read low 1 | locus YOR144C, strain elg1, active compounds read low 0.994 | locus YOR184W, strain ser1, active compounds read low 0.917 | locus YOR316C, strain cot1, active compounds read low 1 | locus YPL055C, strain LGE1, active compounds read low 0.888 | locus YPR119W, strain clb2, active compounds read low 1.02 | locus YPR141C, strain kar3, active compounds read low 1 | locus YPR163C, strain tif3, active compounds read low 0.999 | locus YPR167C, strain met16, active compounds read low 1 | strain wtn01, active compounds read low 0.988

COc1ccc(-c2coc3c(O)c(O)c(OC)cc3c2=O)cc1
inactive: [1] 0.96 | locus YHR079C, strain IRE1, active compounds read low 0.969 | [2] 0.955 | locus YJR066W, strain TOR1, active compounds read low 0.912 | locus YLR113W, strain HOG1, active compounds read low 0.955 | locus YNL183C, strain NPR1, active compounds read low 0.888 | locus YOR231W, strain MKK1, active compounds read low 0.971 | locus YPL256C, strain CLN2, active compounds read low 0.953
